Holding throughout (assay): DAPPL (digital affinity profiling via proximity ligation, sequencing); 10 mM Tris-HCl pH 7.5, 50 mM NaCl, 1 mM DTT, 4% glycerol, room temperature, 30 min; GST-TFs on glutathione beads, 16-mer random dsDNA library, 0.1% formaldehyde crosslink after washing; high values mean tight binding
Details in all cases: protein: recombinant; tags: N-terminal GST; dsDNA, one strand shown

One assay deals with T1, FLI1 (Homo sapiens, UniProt Q01543 1-452).
T1 sequence: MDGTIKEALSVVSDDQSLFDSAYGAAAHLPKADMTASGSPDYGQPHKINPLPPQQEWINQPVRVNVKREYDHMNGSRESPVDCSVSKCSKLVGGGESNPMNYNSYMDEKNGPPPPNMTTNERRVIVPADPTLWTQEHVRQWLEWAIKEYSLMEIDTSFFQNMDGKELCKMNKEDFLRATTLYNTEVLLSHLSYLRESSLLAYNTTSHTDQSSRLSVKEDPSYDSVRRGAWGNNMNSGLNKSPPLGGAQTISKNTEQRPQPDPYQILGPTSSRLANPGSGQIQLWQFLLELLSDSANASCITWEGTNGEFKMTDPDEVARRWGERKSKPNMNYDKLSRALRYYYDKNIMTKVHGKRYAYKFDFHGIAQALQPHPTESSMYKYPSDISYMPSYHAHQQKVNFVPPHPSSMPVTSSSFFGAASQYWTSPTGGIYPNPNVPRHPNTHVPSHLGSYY
Summed up: (§1)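 Each value of binding signal is a hexamer's read frequency for a factor divided by the same hexamer's frequency in the tag-only sample. Barcoded, bead-captured GST fusions of human transcription factors made in yeast were pooled with that sample and incubated with 200 nmole of a random double-stranded 16-mer DNA library in Tris/NaCl/DTT/glycerol buffer at room temperature for 30 min. Washing, 0.1% formaldehyde crosslinking, proximity ligation, PCR and Illumina NextSeq500 sequencing followed.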

In a further assay the target is T2, ELK1 (Homo sapiens, UniProt P19419 1-428).
T2 sequence: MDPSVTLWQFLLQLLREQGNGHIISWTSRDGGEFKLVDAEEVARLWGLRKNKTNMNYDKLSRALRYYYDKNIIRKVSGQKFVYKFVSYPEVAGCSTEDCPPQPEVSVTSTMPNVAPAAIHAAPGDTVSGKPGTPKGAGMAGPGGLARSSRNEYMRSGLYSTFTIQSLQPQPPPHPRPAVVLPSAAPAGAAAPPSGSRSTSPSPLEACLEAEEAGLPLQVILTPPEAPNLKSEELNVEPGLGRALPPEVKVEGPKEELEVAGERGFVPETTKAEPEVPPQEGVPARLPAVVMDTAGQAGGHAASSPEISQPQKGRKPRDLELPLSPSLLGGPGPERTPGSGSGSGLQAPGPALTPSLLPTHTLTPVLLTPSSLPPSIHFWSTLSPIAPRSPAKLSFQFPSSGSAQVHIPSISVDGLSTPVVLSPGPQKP
Summed up: as §1

The next assay deals with T3, GABPA (Homo sapiens, UniProt Q06546 1-454).
T3 sequence: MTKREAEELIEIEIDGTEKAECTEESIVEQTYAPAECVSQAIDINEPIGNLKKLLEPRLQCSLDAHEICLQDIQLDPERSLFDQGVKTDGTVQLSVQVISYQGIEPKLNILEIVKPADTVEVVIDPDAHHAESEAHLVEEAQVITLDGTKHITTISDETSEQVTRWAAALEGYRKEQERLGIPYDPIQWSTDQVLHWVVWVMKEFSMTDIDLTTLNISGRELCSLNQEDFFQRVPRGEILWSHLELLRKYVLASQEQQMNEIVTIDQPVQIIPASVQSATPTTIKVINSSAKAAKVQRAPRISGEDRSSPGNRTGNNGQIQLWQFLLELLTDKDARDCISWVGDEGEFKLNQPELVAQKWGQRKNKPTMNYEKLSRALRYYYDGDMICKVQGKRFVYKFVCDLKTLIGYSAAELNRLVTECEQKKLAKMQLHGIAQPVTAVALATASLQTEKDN
Summed up: as §1

The next assay concerns the target T4, ERG (Homo sapiens, UniProt P11308 1-479).
T4 sequence: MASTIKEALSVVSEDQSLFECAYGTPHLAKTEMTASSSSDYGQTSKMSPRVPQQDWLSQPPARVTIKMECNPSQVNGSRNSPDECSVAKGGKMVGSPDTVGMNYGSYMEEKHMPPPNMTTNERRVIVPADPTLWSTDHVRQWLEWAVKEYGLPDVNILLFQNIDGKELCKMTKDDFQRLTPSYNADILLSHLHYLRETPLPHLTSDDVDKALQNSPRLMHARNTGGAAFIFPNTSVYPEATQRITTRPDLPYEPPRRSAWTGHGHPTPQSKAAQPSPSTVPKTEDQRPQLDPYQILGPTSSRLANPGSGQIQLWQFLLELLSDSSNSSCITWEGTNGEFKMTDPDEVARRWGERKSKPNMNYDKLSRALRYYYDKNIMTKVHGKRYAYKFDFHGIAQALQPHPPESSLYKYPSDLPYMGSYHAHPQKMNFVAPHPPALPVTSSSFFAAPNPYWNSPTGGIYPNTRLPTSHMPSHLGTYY
In outline: as §1

In a further assay the target is ELF1 (Homo sapiens, UniProt P32519 1-619). Summed up: as §1
Another assay addresses T5, EHF (Homo sapiens, UniProt Q9NZC4 1-300).
T5 sequence: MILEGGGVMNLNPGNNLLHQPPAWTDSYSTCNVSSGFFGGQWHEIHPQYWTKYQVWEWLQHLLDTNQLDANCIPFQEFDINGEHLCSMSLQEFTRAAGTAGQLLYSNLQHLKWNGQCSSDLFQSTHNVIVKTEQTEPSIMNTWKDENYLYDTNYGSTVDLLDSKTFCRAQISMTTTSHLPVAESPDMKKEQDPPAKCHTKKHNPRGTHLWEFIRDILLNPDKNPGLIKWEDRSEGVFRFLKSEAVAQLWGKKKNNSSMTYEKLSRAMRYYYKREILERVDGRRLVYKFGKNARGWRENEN
Summed up:
as §1

The next assay has as its target SPI1 (Homo sapiens, UniProt P17947 1-270). Summed up:
as §1

The next assay concerns the target SPIB (Homo sapiens, UniProt Q01892 1-262). In outline: as §1
A further assay deals with T6, ELK3 (Homo sapiens, UniProt P41970 1-407).
T6 sequence: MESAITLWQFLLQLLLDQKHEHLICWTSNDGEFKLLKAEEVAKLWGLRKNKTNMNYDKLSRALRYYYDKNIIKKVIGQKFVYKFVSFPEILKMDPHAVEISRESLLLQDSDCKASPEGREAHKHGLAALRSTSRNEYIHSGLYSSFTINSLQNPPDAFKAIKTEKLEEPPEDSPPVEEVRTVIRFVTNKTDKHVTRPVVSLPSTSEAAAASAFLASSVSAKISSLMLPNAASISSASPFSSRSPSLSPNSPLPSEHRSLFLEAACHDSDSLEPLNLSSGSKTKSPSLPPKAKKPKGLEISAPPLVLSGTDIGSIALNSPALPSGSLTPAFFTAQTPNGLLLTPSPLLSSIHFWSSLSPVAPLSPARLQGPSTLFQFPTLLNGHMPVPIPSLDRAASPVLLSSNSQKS
Summed up:
as §1

The target in a further assay is T7, FEV (Homo sapiens, UniProt Q99581 1-238).
T7 sequence: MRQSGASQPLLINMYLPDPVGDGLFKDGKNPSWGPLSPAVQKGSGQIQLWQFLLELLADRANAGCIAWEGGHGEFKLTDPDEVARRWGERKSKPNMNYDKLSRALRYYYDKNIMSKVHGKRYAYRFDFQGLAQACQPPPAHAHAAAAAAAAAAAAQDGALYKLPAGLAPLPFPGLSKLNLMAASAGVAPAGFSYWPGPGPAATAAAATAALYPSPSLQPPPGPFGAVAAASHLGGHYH
In outline:
as §1

The next assay deals with ETV5 (Homo sapiens, UniProt P41161 1-510). In outline:
as §1

The next assay has as its target T8, SPIC (Homo sapiens, UniProt Q8N5J4 1-248).
T8 sequence: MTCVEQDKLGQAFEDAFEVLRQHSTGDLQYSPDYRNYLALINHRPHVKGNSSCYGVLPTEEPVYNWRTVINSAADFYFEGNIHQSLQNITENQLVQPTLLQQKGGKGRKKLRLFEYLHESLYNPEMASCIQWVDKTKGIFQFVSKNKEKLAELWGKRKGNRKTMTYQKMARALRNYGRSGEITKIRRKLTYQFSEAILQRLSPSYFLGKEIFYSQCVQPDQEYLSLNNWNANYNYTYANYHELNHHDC
In outline:
as §1

The next assay has as its target ELF4 (Homo sapiens, UniProt Q99607 1-663). Summed up:
as §1

The next assay addresses T9, ELK4 (Homo sapiens, UniProt P28324-2 1-405).
T9 sequence: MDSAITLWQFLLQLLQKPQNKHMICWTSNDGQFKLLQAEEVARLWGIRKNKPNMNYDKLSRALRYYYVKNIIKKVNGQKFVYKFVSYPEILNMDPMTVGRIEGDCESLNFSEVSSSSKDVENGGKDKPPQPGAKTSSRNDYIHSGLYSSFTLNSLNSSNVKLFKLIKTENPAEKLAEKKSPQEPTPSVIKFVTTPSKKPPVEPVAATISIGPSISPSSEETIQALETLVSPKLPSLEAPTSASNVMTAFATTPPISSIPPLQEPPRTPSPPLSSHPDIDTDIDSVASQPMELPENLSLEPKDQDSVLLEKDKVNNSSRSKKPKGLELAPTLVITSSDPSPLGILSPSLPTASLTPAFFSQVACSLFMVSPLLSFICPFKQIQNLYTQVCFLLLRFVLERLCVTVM
In outline:
as §1

A further assay addresses T10, ETV2 (Homo sapiens, UniProt O00321 1-342).
T10 sequence: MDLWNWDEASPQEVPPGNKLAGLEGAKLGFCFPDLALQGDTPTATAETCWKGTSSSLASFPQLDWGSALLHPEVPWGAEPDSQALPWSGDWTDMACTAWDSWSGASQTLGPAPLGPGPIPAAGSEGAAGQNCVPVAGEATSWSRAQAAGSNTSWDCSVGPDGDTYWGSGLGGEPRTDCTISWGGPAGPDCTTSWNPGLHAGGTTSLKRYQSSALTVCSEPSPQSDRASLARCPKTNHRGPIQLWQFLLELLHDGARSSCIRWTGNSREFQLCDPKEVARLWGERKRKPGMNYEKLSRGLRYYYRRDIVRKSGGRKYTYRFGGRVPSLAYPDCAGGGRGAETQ
In outline:
as §1

The next assay addresses T11, ELF3 (Homo sapiens, UniProt P78545 1-371).
T11 sequence: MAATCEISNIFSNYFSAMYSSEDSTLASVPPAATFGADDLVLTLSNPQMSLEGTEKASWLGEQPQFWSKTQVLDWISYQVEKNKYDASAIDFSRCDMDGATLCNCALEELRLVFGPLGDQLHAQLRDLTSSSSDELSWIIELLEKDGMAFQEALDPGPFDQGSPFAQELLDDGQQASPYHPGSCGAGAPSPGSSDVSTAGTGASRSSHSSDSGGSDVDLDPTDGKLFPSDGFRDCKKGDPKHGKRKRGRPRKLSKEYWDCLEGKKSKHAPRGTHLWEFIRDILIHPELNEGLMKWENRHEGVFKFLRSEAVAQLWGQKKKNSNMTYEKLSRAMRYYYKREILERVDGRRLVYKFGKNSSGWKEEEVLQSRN
In outline:
as §1

Another assay deals with ETV1 (Homo sapiens, UniProt P50549 1-477). In outline: as §1
Chain of ETV1 (P50549 whole entry): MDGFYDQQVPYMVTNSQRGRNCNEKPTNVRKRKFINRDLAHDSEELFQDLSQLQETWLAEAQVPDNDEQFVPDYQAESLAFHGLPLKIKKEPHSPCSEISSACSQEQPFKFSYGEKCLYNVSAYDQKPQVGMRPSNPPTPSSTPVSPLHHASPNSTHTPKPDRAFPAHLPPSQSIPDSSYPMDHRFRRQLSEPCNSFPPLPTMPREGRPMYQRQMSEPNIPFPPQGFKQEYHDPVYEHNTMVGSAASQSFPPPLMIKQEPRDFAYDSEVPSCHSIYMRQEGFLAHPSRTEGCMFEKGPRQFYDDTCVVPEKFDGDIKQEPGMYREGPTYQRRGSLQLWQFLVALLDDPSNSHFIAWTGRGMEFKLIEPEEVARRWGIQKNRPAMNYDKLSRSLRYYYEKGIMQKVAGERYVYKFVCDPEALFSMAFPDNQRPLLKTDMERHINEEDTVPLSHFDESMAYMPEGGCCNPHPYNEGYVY

Chain of ETV5 (P41161 whole entry): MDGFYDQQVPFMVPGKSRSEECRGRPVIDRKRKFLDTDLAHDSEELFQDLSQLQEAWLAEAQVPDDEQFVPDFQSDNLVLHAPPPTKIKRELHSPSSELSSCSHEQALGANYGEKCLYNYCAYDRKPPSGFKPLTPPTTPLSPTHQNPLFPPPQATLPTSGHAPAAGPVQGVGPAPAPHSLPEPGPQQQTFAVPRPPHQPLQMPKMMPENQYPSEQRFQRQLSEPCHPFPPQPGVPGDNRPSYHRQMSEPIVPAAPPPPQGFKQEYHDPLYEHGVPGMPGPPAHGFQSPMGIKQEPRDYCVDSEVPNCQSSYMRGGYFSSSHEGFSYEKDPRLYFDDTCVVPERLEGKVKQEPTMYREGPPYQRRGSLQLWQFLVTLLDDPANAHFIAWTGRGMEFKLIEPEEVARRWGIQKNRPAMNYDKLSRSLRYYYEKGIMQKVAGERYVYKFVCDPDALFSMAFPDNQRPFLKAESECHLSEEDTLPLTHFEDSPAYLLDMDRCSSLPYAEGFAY
Chain of ELF4 (Q99607 whole entry): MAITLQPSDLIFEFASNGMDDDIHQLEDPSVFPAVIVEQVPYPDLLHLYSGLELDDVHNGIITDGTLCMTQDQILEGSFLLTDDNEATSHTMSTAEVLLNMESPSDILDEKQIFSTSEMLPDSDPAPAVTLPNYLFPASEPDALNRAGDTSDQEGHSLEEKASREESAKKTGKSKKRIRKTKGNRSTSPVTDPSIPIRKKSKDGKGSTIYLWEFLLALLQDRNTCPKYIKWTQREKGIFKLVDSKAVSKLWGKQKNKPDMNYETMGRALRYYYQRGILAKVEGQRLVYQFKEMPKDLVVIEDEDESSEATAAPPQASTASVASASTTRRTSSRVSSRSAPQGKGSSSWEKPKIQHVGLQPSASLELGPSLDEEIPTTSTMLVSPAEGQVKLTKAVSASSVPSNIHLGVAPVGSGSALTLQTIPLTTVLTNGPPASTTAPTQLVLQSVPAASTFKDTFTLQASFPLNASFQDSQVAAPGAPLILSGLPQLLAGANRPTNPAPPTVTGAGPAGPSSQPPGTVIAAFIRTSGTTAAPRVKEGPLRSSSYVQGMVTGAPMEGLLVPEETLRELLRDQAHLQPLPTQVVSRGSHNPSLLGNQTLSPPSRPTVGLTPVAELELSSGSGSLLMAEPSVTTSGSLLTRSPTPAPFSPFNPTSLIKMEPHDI
Chain of ELF1 (P32519 whole entry): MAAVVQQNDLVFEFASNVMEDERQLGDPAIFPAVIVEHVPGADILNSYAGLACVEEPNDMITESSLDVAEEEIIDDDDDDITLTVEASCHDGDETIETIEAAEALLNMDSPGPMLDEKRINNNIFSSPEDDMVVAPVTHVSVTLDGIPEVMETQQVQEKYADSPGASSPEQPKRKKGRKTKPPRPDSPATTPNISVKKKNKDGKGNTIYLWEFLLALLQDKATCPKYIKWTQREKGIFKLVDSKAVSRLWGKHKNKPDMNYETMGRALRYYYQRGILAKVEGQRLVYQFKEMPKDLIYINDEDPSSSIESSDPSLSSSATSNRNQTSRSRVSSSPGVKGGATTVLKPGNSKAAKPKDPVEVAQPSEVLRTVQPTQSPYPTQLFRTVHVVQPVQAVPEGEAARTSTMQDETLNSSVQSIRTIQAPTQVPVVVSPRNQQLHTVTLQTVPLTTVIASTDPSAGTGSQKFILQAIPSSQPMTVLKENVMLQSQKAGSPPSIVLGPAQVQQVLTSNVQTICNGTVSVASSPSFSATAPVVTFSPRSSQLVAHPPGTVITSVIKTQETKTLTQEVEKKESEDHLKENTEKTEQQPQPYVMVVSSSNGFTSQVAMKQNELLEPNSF
Chain of SPIB (Q01892 whole entry): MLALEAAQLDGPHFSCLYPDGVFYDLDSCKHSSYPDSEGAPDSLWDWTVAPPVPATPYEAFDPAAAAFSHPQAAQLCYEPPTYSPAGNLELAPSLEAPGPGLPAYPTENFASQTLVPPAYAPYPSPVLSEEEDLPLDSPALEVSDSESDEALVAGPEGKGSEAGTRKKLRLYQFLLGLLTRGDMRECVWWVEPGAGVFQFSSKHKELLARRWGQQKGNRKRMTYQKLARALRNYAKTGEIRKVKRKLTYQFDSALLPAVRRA

Take ACATCA: the binding signal with FLI1 is 1.11 fold enrichment (6-mer frequency, TF over GST control); in the assay with ELK1, 1.12 fold enrichment (6-mer frequency, TF over GST control); with GABPA, 1.09 fold enrichment (6-mer frequency, TF over GST control); with ERG, 1.14 fold enrichment (6-mer frequency, TF over GST control); in the assay with ELF1 it was 1.16 fold enrichment (6-mer frequency, TF over GST control); in the assay with EHF it was 1.23 fold enrichment (6-mer frequency, TF over GST control). The binding signal was 1.13 fold enrichment (6-mer frequency, TF over GST control) in the assay with SPI1; 1.07 fold enrichment (6-mer frequency, TF over GST control) with SPIB; 1.11 fold enrichment (6-mer frequency, TF over GST control) in the assay with ELK3; 1.17 fold enrichment (6-mer frequency, TF over GST control) in the assay with FEV; 1.17 fold enrichment (6-mer frequency, TF over GST control) with ETV5; 1.13 fold enrichment (6-mer frequency, TF over GST control) with SPIC. Further, the binding signal is 1.19 fold enrichment (6-mer frequency, TF over GST control) with ELF4; 1.14 fold enrichment (6-mer frequency, TF over GST control) in the assay with ELK4; 1.22 fold enrichment (6-mer frequency, TF over GST control) with ETV2; 1.15 fold enrichment (6-mer frequency, TF over GST control) in the assay with ELF3; 1.15 fold enrichment (6-mer frequency, TF over GST control) in the assay with ETV1.
For AGTGTT, the binding signal was 1.05 fold enrichment (6-mer frequency, TF over GST control) in the assay with FLI1; 1.16 fold enrichment (6-mer frequency, TF over GST control) with ELK1; 1.14 fold enrichment (6-mer frequency, TF over GST control) with GABPA; 1.15 fold enrichment (6-mer frequency, TF over GST control) with ERG; 1.08 fold enrichment (6-mer frequency, TF over GST control) with ELF1; 1.02 fold enrichment (6-mer frequency, TF over GST control) with EHF. Further, the binding signal is 1.32 fold enrichment (6-mer frequency, TF over GST control) with SPI1; 1.15 fold enrichment (6-mer frequency, TF over GST control) in the assay with SPIB; 1.02 fold enrichment (6-mer frequency, TF over GST control) with FEV; 1.06 fold enrichment (6-mer frequency, TF over GST control) with ETV5; 1.18 fold enrichment (6-mer frequency, TF over GST control) in the assay with SPIC; 1.05 fold enrichment (6-mer frequency, TF over GST control) in the assay with ELF4. Further, the binding signal in the assay with ELK4 was 1.08 fold enrichment (6-mer frequency, TF over GST control); in the assay with ETV2, 1.07 fold enrichment (6-mer frequency, TF over GST control); with ELF3, 1.26 fold enrichment (6-mer frequency, TF over GST control); with ETV1 it was 1.06 fold enrichment (6-mer frequency, TF over GST control).

Values taken from PMC7862700, “An all-to-all approach to the identification of sequence-specific readers for epigenetic DNA modifications on cytosine”.
